Experiment [1] has as its target Paired box protein Pax-6 (Homo sapiens) (UniProt P26367). The experiment in a line: ATG_Pax6_CIS: Attagene CIS-FACTORIAL HepG2 Assay for human Paired Box 6 (PAX6) (AID 2282956). The settings on record: HepG2 CIS-FACTORIAL PAX6 reporter transcription, RNA readout; actives raise or lower the signal. In short, it runs like this: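 Read-out is reporter transcript level, measured by RT-PCR with fluorescent primer extension and capillary electrophoresis after 24 h dosing of transfected HepG2 cells. Activity in either direction fitted relative to DMSO control.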

Experiment [2] in a line: ATG_PXRE_CIS: Attagene CIS-FACTORIAL HepG2 Assay for human Pregnane X Receptor Element (PXRE) (AID 2282957). The conditions noted are these: HepG2 Attagene CIS-FACTORIAL PXRE reporter, mRNA; actives raise or lower the signal. A digest of the protocol:
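Fluorescent capillary electrophoresis of amplified reporter cDNA gave the signal, collected 24 h after dosing HepG2 cells that held transfected cis-element reporter constructs.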

Experiment [3] is described as follows: ATG_PPRE_CIS: Attagene CIS-FACTORIAL HepG2 Assay for human Peroxisome Proliferator-activated Response Element (PPRE) (AID 2282958). The settings on record: HepG2 PPRE cis-element reporter, Attagene transcription factor profiling; actives raise or lower the signal. A digest of the protocol: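 Transcript-level reporter induction in transfected HepG2 cells after 24 h chemical exposure, quantified by fluorescence from RT-PCR products separated by capillary electrophoresis.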

A short description of experiment [4]: ATG_RORE_CIS: Attagene CIS-FACTORIAL HepG2 Assay for human RAR-related Orphan Receptor Element (RORE) (AID 2282959). The settings on record: HepG2 Attagene cis-factorial RORE reporter, mRNA; actives raise or lower the signal. A digest of the protocol:
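Multiplexed reporter assay measuring mRNA induction from a cis promoter element in transiently transfected HepG2 cells after 24 h treatment. Detection via RT-PCR and capillary electrophoresis fluorescence; DMSO serves as baseline.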

Experiment [5] in a line: ATG_Sox_CIS: Attagene CIS-FACTORIAL HepG2 Assay for human SRY-box transcription factor (SOX) (AID 2282960). The settings on record: HepG2 Attagene cis-factorial SOX reporter, mRNA; actives raise or lower the signal. In short, it runs like this: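 Cells were transfected with reporter constructs under cis-regulatory promoters, then exposed to chemicals for 24 h. Reporter transcripts were quantified by fluorescence after RT-PCR and capillary electrophoresis; activity was fitted in both directions against DMSO.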

Experiment [6] has as its target Transcription factor Sp1 (Homo sapiens) (UniProt P08047). The experiment is described as follows: ATG_Sp1_CIS: Attagene CIS-FACTORIAL HepG2 Assay for human Specificity Protein 1 (Sp1) (AID 2282961). The settings on record: HepG2 Sp1 cis-reporter transcription, actives raise or lower the signal. A digest of the protocol: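 Measures mRNA induction of an Sp1-linked reporter in HepG2 cells 24 h post-dosing. Multiplexed reporters read by RT-PCR and capillary electrophoresis; DMSO serves as negative control and baseline.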

A short description of experiment [7]: ATG_SREBP_CIS: Attagene CIS-FACTORIAL HepG2 Assay for human Sterol Regulatory Element Binding (SREBP) (AID 2282962). The conditions noted are these: HepG2 Attagene cis-factorial SREBP reporter, mRNA; actives raise or lower the signal. A digest of the protocol:
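Endogenous SREBP activity read as cis-element-driven reporter transcript in transiently transfected HepG2, 24 h post-dosing; quantified via RT-PCR plus capillary electrophoresis of fluorescent fragments. Gain or loss of signal fitted relative to DMSO baseline.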

For experiment [8], the target named is Signal transducer and activator of transcription 3 (Homo sapiens) (UniProt P40763). The experiment in a line: ATG_STAT3_CIS: Attagene CIS-FACTORIAL HepG2 Assay for human Signal Transducer and Activator of Transcription 3 (STAT3) (AID 2282963). The settings on record: HepG2, Attagene cis-factorial STAT3 reporter transcription; actives raise or lower the signal. A digest of the protocol: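 Readout: fluorescent reporter mRNA fragments resolved by capillary electrophoresis. Setup: HepG2 transfected with MRTUs reporting endogenous transcription-factor activity, dosed 24 h. Gain or loss of signal fitted bidirectionally against DMSO control.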
Chain of Signal transducer and activator of transcription 3 (Homo sapiens) (P40763 whole entry, looked up, the tested form may be a part): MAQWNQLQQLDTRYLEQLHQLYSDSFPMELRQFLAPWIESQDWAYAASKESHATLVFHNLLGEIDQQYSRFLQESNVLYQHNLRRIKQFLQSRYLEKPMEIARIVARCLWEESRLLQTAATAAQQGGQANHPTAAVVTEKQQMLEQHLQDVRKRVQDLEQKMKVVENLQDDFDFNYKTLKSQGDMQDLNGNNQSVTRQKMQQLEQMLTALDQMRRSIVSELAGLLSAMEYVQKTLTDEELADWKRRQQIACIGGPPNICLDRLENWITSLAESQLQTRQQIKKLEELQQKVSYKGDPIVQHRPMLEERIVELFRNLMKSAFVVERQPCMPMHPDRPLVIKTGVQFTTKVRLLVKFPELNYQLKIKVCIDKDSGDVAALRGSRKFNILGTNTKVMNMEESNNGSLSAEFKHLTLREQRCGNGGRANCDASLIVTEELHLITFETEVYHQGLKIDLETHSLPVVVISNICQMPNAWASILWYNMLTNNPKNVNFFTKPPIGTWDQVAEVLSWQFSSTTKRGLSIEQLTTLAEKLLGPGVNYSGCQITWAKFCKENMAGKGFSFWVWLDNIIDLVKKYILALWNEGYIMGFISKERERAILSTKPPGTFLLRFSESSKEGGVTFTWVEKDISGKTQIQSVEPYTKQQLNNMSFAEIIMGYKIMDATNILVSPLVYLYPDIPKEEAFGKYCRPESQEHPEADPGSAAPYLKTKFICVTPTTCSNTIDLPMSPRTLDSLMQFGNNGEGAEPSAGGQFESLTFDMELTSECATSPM

The nature of experiment [9]: ATG_TA_CIS: Attagene CIS-FACTORIAL HepG2 Assay for human TA Basal Promoter (AID 2282964). The settings on record: HepG2 Attagene CIS-factorial TA basal promoter reporter; actives raise or lower the signal. A digest of the protocol: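 Transfected HepG2, 24 h compound exposure; RNA → RT-PCR → FAM primer extension → HpaI cut → CE fluorescence. Gain/loss-of-signal fitted against DMSO negative control. Background-control readout.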

Experiment [10] is described as follows: ATG_TCF_b_cat_CIS: Attagene CIS-FACTORIAL HepG2 Assay for human T-Cell-Factor with beta-catenin (TCF/b-cat) (AID 2282965). The conditions noted are these: HepG2 TCF/beta-catenin cis-reporter transcription, actives raise or lower the signal. A digest of the protocol:
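HepG2, transient MRTU transfection, cis-element-driven reporters (endogenous TFs). 24 h compound exposure. Readout: reporter mRNA by RT-PCR + 6-FAM primer extension, HpaI digest, capillary electrophoresis. Gain/loss fit vs DMSO baseline.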

Experiment [11] in a line: ATG_TAL_CIS: Attagene CIS-FACTORIAL HepG2 Assay for human TAL Basal Promoter (AID 2282966).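 Also: background control endpoint measuring basal TAL promoter reporter mRNA not a specific factor.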 The settings on record: HepG2 Attagene cis-factorial TAL promoter reporter; actives raise or lower the signal. In short, it runs like this: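 Transiently transfected HepG2 (cis-regulated reporter units), 24 h treatment, mRNA read by fluorescent CE after RT-PCR; bidirectional fit, DMSO baseline.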

Experiment [12] in a line: ATG_TGFb_CIS: Attagene CIS-FACTORIAL HepG2 Assay for human Transforming Growth Factor (TGF) (AID 2282967). The conditions noted are these: HepG2 Attagene CIS TGFb reporter, mRNA transcription; actives raise or lower the signal. A digest of the protocol: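 Readout: fluorescently labeled reporter cDNA fragments resolved by capillary electrophoresis after RT-PCR. Transfected HepG2 cells dosed for 24 h; endogenous TF activity at TGFB1-linked cis element; gain or loss fitted relative to DMSO.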

A short description of experiment [13]: ATG_VDRE_CIS: Attagene CIS-FACTORIAL HepG2 Assay for human Vitamin D Receptor Element (VDRE) (AID 2282968). The settings on record: HepG2 VDRE cis-reporter transcription, actives raise or lower the signal. In short, it runs like this: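 Transient MRTU transfection of HepG2, 24 h compound exposure. Readout: reporter transcripts via RT-PCR and capillary electrophoresis, fluorescence. Bidirectional fit vs DMSO.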

For experiment [14], the target named is Steroid hormone receptor ERR1 (Homo sapiens) (UniProt P11474). The experiment is described as follows: ATG_ERRa_TRANS: Attagene TRANS-FACTORIAL HepG2 Assay for human Estrogen-Related Receptor alpha (ERRa) (AID 2282971; active = hit-call score of the fitted dose curve at least 0.9, where 1 is the maximum). The settings on record: HepG2 Attagene TRANS reporter, ERRa transactivation. In short, it runs like this:
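HepG2 cells transiently transfected with multiplexed GAL4-UAS reporter units reading chimeric ERRa-Gal4 activity; 24 h compound exposure. Reporter mRNA measured by RT-PCR, 6-FAM labelling, HpaI digest and capillary electrophoresis; gain of signal fitted versus DMSO baseline.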

The target in experiment [15] is X-box-binding protein 1 (Homo sapiens) (UniProt P17861). The experiment is described as follows: ATG_Xbp1_CIS: Attagene CIS-FACTORIAL HepG2 Assay for human X-box Binding Protein 1 (XBP1) (AID 2282972). The settings on record: HepG2 XBP1 cis-element reporter, Attagene multiplex; actives raise or lower the signal. In short, it runs like this: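 Reporter transcripts were quantified by RT-PCR with fluorescent primer extension and capillary electrophoresis after 24 h chemical exposure. Cells: transiently transfected HepG2 carrying cis-regulated reporter constructs; data fitted bidirectionally relative to DMSO.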
Chain of X-box-binding protein 1 (Homo sapiens) (P17861 whole entry, looked up): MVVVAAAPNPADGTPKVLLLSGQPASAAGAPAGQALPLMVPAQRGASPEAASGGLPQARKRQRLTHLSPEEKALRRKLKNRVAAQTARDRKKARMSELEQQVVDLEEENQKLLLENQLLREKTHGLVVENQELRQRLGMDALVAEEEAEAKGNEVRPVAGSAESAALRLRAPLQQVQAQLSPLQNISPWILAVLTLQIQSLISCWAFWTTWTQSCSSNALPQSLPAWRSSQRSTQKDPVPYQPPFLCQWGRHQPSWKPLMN

The nature of experiment [16]: ATG_GAL4_TRANS: Attagene TRANS-FACTORIAL HepG2 Assay for GAL4 (Internal Marker) (AID 2282976; active = hit-call score of the fitted dose curve at least 0.9, where 1 is the maximum). The conditions noted are these: HepG2 Attagene TRANS GAL4 internal marker reporter. In short, it runs like this: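 HepG2 cells transiently transfected with multiplexed GAL4-UAS reporter constructs were dosed for 24 h. Reporter mRNA was measured by RT-PCR, 6-FAM primer extension, HpaI digestion and capillary electrophoresis, and gain of signal was fitted relative to DMSO.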

Experiment [17] has as its target Estrogen receptor (Homo sapiens) (UniProt P03372). The experiment in a line: ATG_ERa_TRANS: Attagene TRANS-FACTORIAL HepG2 Assay for human Estrogen Receptor alpha (ERa) (AID 2282970; active = hit-call score of the fitted dose curve at least 0.9, where 1 is the maximum). The conditions noted are these: HepG2 Attagene TRANS ERa GAL4 reporter, mRNA. In short, it runs like this:
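One of 30 multiplexed endpoints from a HepG2 TRANS system, this one reports ERa-Gal4-driven reporter mRNA. Transcripts were quantified 24 hours post-dosing by fluorescent RT-PCR and capillary electrophoresis, with activity scored as induction over DMSO.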

What is called AC50 is the concentration giving half of the maximal activity seen.

Molecules are shown by their SMILES. Inconclusive results are not listed. The source made the active and inactive calls. The calls were made as follows, unless noted: active = hit-call score of the fitted dose curve at least 0.9, where 1 is the maximum; inactive = score below 0.9.

Chain of Paired box protein Pax-6 (Homo sapiens) (P26367 whole entry, looked up): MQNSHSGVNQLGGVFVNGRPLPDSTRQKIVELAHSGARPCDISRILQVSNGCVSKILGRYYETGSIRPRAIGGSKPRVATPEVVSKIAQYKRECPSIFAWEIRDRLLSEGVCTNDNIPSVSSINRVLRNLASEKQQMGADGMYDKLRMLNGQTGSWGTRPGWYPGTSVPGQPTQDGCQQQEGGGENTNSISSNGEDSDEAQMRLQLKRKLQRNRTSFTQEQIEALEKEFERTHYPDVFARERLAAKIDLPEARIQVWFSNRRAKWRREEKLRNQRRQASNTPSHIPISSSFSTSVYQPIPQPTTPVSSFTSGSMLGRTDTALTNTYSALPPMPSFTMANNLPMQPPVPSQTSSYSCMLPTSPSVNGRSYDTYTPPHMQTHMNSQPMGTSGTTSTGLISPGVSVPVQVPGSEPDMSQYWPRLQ
Chain of Estrogen receptor (Homo sapiens) (P03372 whole entry, looked up, the tested form may be a part): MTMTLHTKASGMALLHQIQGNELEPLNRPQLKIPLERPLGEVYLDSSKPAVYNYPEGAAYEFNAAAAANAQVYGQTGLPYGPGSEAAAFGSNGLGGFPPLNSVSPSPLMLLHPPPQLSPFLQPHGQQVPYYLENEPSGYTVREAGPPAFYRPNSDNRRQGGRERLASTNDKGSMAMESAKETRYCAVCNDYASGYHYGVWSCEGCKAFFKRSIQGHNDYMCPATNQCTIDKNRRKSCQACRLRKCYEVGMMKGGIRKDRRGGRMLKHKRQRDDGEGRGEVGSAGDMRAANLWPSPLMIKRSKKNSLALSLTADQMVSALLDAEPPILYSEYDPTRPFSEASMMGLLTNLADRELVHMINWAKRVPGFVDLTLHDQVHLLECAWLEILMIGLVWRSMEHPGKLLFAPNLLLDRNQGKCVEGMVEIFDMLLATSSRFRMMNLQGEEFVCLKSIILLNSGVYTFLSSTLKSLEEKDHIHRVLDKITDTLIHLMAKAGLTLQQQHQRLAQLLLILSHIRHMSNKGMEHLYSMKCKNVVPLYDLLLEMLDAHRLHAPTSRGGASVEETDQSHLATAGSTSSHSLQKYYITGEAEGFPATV
Chain of Transcription factor Sp1 (Homo sapiens) (P08047 whole entry, looked up): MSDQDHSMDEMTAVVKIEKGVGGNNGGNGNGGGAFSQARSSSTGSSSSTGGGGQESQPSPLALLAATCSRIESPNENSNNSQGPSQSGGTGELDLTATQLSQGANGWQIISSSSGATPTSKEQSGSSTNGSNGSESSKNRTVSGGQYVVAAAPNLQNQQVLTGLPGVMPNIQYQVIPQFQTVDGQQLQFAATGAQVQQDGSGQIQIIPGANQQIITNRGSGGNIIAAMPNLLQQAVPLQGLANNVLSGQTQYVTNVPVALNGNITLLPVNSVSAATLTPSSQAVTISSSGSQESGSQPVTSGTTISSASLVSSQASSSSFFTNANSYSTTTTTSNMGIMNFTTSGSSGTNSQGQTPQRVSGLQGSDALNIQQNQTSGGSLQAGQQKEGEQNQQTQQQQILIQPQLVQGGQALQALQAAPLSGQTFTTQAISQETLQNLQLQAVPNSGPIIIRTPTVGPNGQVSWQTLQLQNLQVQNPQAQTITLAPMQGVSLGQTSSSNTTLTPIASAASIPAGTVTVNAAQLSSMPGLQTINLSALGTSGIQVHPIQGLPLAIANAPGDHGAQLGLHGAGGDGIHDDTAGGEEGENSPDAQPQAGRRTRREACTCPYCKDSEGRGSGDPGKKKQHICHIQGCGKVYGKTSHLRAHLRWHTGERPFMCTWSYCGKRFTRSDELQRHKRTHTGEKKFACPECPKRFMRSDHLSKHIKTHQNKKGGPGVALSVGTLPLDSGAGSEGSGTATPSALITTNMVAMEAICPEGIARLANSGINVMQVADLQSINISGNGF
Chain of Steroid hormone receptor ERR1 (Homo sapiens) (P11474 whole entry, looked up, the tested form may be a part): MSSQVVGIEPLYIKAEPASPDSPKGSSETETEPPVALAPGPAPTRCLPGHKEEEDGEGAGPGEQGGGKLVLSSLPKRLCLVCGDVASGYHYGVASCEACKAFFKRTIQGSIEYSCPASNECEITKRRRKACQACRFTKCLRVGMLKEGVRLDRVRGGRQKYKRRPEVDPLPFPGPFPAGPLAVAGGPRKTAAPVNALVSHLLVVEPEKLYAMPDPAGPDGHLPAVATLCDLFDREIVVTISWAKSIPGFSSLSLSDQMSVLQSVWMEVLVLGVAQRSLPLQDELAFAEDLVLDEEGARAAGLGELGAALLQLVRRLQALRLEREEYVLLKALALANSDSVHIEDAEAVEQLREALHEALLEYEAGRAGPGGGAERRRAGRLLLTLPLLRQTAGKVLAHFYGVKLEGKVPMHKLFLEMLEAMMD

For `Nc1cc([N+](=O)[O-])ccc1Cl`, the call in experiment [1], in [2], in experiment [3], in experiment [4], in experiment [5] and in experiment [6] was inactive. Moreover, the call in [7], in [8], in [9], in [10], in experiment [11] and in experiment [12] was inactive. Moreover, the outcome in experiment [13], in [14], in experiment [15] and in experiment [16] was inactive.

On to `CN1[C@@H]2CC(OC(=O)[C@H](CO)c3ccccc3)C[C@H]1[C@@H]1O[C@@H]12` (stereo partly drawn), for which the call in [1], in experiment [2], in experiment [3], in experiment [4], in experiment [5] and in [6] was inactive. Further, the compound was classed as inactive in experiment [7], in [8], in [9], in [10], in experiment [11] and in experiment [12]. The compound was called inactive in experiment [13], in [17], in experiment [15] and in experiment [16].

Turning to `BrC1CCC(Br)C(Br)CCC(Br)C(Br)CCC1Br` (stereo not drawn), the concentration at half-maximal activity (AC50) in [1] was 20.5 µM (active); in [2] it was 0.95 µM (active); in experiment [6], 87 µM (active); in [7] it was 53.7 µM (active); in experiment [13] it was 2.52 µM (active); in experiment [15], 45.5 µM (active). The result in experiment [3], in experiment [4], in [5], in [8], in experiment [9] and in [10] was inactive. The compound was classed as inactive in experiment [11], in experiment [12], in [17] and in experiment [14].

For `c1cc(C(c2ccc(OCC3CO3)cc2)c2ccc(OCC3CO3)cc2)ccc1OCC1CO1` (stereo not drawn), the AC50 in experiment [1] was 9.85 µM (active); in [3], 100 µM (active); in [5] it was 9.7 µM (active); in experiment [6] it was 100 µM (active); in experiment [7] it was 26.3 µM (active); in experiment [8], 66.3 µM (active). The AC50 in experiment [9] is 19.8 µM (active); in experiment [10], 8.93 µM (active); in [11], 24.2 µM (active); in [12], 23.7 µM (active); in experiment [13], 10 µM (active); in [15] it was 7.9 µM (active). The compound was classed as inactive in experiment [2] and in experiment [4].

Regarding `CC(=O)O[C@]1(C(C)=O)CC[C@H]2[C@@H]3C[C@H](C)C4=CC(=O)CC[C@]4(C)[C@H]3CC[C@@]21C`, the compound was classed as inactive in experiment [1], in [3], in experiment [5], in [6], in experiment [7] and in [8]. Also, the compound was called inactive in [10], in [11], in experiment [12], in experiment [17], in experiment [15] and in experiment [16]. For the same compound, the AC50 in experiment [2] is 2.76 µM (active); in experiment [4] it was 11.2 µM (active); in [9], 42.4 µM (active); in [13], 17.1 µM (active).

Values taken from PubChem BioAssay (EPA / NIEHS).
